Screening results (PubChem)
This is a sample that favours compounds with a hit; in the whole collection about 4.1% have one here.
DAX1 inh-1 = NR0B1 (DAX1) inhibition; P51843; HEK293 Gal4-DAX1 luciferase reporter, luminescence; inhibition, % at 6.75 µM; actives 0.99% (n = 340,000); AID 504766;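 active = inhibition above the mean over all tested compounds plus 3 SD, cut at about 4.2% in these data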;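 note: 0% = DAX1-transfected cells with DMSO and 100% = empty-vector control cells with DMSO; inhibition shows as a rise in luminescence from relieved DAX1 repression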
Target sequence (P51843 207-470 limits assumed): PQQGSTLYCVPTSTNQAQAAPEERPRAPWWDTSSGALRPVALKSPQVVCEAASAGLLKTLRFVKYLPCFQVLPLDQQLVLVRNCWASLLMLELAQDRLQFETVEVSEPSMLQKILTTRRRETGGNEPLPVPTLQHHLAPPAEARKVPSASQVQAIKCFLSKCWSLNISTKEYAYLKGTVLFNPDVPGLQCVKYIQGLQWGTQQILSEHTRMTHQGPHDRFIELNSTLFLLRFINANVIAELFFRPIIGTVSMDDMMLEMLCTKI
ssDAF-12 act = S. stercoralis DAF-12 activation, primary screen. HEK293 ssDAF-12/GRIP1 lit1-tk-luc reporter, luminescence; % of 3 µM dafachronic acid response. activation, % at 6.8 µM. actives 1% (n = 370,000). AID 652126;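 active = activation above the mean over all tested compounds plus 3 SD, cut at about 0.9% in these data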;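 note: 0% = DMSO-only wells and 100% = 3 µM delta7-dafachronic acid wells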
DAX1 inh-2 = blocks DAX1 repression of SF-1 activated StAR promoter | HEK293T StAR-luciferase reporter, SF-1/DAX-1 repression relief | inhibition, % at 6.8 µM | actives 1.1% (n = 370,000);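 active = inhibition above the mean over all tested compounds plus 3 SD, cut at about 3.6% in these data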;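 note: 0% = DAX-1 cells with DMSO and 100% = cells lacking DAX-1 with DMSO; higher inhibition means more luminescence from relief of DAX-1 repression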
hcDAF12 agonist = activates DAF-12 receptor from parasite H. contortus; HEK293 hcDAF-12 lit1-tk-luc reporter, luminescence; 0% DMSO, 100% Δ7-dafachronic acid; activation, % at 6.8 µM; actives 1.4% (n = 370,000);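 active = activation above the mean of all tested compounds plus 3 SD, cut at about 5.5% in these data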;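 note: 100% = response to 3 µM Δ7-dafachronic acid high control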
hgDAF-12 ag = agonists of H. glycines DAF-12 nuclear receptor. HEK293 GAL4-hgDAF12 UAS-luciferase reporter, agonist luminescence; normalized to butyrate control. activation, % at 6.8 µM. actives 1.8% (n = 370,000);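 active = activation above a cutoff set at the mean of all screened compounds plus 3 SD, cut at about 10% in these data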;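 note: 0% = DMSO wells and 100% = sodium butyrate wells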
DAX1 inh confirm = NR0B1 (human) inhibition, confirmation | actives 87% (n = 2,400) | HEK293T StAR-promoter luciferase reporter, SF-1/DAX-1 repression | shares compounds with DAX1 inh-2 | inhibition, % at 6.8 µM;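 active = inhibition above the average of every tested compound plus 3 SD, cut at about 3.8% in these data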;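 note: 0% = DAX-1 cells with DMSO and 100% = no DAX-1 control cells with DMSO; active compounds raise luminescence by relieving repression of the StAR reporter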
SF1 AF2mut Luc = counter-screen for DAX1 inhibitors: nonselective inhibitors with SF-1 AF2 mutant; shares compounds with DAX1 inh-2; HEK293 StAR-luciferase, luminescence; inhibition, % at 6.8 µM; actives 78% (n = 2,400); AID 652136;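 active = inhibition above the mean of all tested compounds plus 3 SD, cut at about 3% in these data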;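 note: 0% = DAX-1 transfected cells with DMSO and 100% = cells without DAX-1 with DMSO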
Starred values were filed as active, the others as inactive; x = no result shown.

SMILES	DAX1 inh-1	ssDAF-12 act	DAX1 inh-2	hcDAF12 agonist	hgDAF-12 ag	DAX1 inh confirm	SF1 AF2mut Luc
COCCCNC(=O)C[C@H]1C[C@H](C(=O)N2CCOCC2)[C@@]2(CCC3CCCC3)c3[nH]c4cc(-c5ccco5)ccc4c3CCN2C1=O	-1	-1	5.8*	0	-2	1	1
O=C(CSc1nnc(-c2ccncc2)o1)Nc1cc(F)ccc1F	1	-1	4.9*	3	13*	5.2*	5.9*
O=C(CSc1nnc(-c2ccc(Br)cc2)o1)Nc1cccc(C(=O)O)c1	-2	0	5.0*	2	10	6.1*	5.4*
CCc1ccc(NC(=O)C(=O)c2ccccc2NC(C)=O)cc1	3	0	9.1*	4	10	12*	7.0*
Cn1c(/C(C#N)=C(\O)c2ccc([N+](=O)[O-])s2)nc2ccccc21	0	0	0	-1	-2	x	x
CCN(CC)C(=O)CC[C@@H]1CC[C@]2(CCCN(C(=O)C(C)(C)C)C2)O1	x	-1	-1	-1	5	x	x
O=C(Nc1ccc(S(=O)(=O)N2CCCCCC2)cc1)c1[nH]ncc1[N+](=O)[O-]	1	0	7.0*	0	5	3	2
CN(CC(=O)Nc1cccc(C(F)(F)F)c1)C1=NS(=O)(=O)c2ccccc21	0	-1	1	-1	-2	x	x
CCOC(=O)Cc1nc2ccccc2[nH]1	0	-1	0	0	-3	x	x
Cc1ccc(C(=O)NCCC(=O)N2CCOCC2)cc1	1	0	10*	4	9	6.3*	3.3*
COCC(=O)NNC(=O)c1ccccc1OC	-1	0	0	3	1	x	x
COc1ccc(C(=O)CSc2nccn2C)c(OC)c1	1	0	6.9*	3	11*	5.5*	3
COc1ccc(Cn2ccc3ccc(-c4ccc5ccn(C(=O)C6CCCCC6)c5c4)cc32)cc1	x	-1	-1	0	3	x	x
O=C(NCCc1cccc(Cl)c1)c1cccs1	0	-2	4.5*	4	11*	6.6*	3.8*
c1ccc(-c2nnc(-c3ccncc3)o2)cc1	0	-1	1	2	3	x	x
Cc1cnc(NC(=O)Nc2ccc(Cl)cc2)s1	4	0	6.0*	5.8*	8	14*	6.8*
Cc1ccnc(NC(=O)CNC(=O)c2ccccc2Br)c1	1	0	5.0*	2	7	7.0*	3.7*
O=C(Nc1cc(C(F)(F)F)ccc1Cl)c1cccc(N2C(=O)CCC2=O)c1	0	-1	-2	-3	-1	x	x
c1ccc(CSc2nc3ncccn3n2)cc1	1	0	6.8*	2	10	8.4*	4.8*
O=C1C=CC(=O)N1c1ccc(Nc2ccccc2)cc1	0	-1	0	-1	-2	x	x
Cc1cccc(NC(=O)/C=C/c2ccc(Cl)cc2)n1	1	0	4.6*	4	12*	8.7*	5.0*
COc1ccc(-c2cnc3c(NC=O)cc(-c4ccccc4OC)cn23)cc1OC	x	-2	11*	-3	0	30*	-8
Cc1nc2ccc(NC(=O)CS(=O)(=O)c3ccccc3)cc2s1	1	0	6.0*	1	7	5.6*	3.0*
CC(=O)c1ccc(NC(=O)NNS(=O)(=O)c2ccc([N+](=O)[O-])cc2)cc1	0	-1	-1	-1	-2	x	x
CCCN1CCC(NC(=O)C2CC=CCC2C(=O)O)CC1 (stereo unspecified)	0	-1	1	0	-3	x	x
SMILES	DAX1 inh-1	ssDAF-12 act	DAX1 inh-2	hcDAF12 agonist	hgDAF-12 ag	DAX1 inh confirm	SF1 AF2mut Luc
COc1ccc2c(c1)CN1C(=O)N(Cc3ccc(F)cc3)S(=O)(=O)CC21 (stereo unspecified)	x	-1	0	0	1	x	x
Nc1nc(N)c(N=Nc2ccccc2)c(=O)[nH]1	2	-2	5.7*	1	5	5.5*	3.2*
CCOCCOC(=O)c1cccc2c1-c1ccccc1C2=O	1	-1	0	-2	-2	x	x
C#CCN(C[C@H]1[C@H](OC(=O)Nc2cccs2)[C@H](OC(=O)Nc2cccs2)C[C@H]2C(=O)N(c3ccccc3)C(=O)[C@@H]12)S(=O)(=O)c1ccc(C)cc1	0	-1	4.6*	-2	-3	0	0
CCOc1ccc(NC(=O)c2ccc3c(c2)N(C)CCS3)cc1	2	-1	5.0*	1	10	5.0*	3
Cc1ccc(NC(=O)Nc2ccc3c(c2)OCO3)c(OC(F)F)c1	2	0	5.7*	1	9	9.1*	7.1*
CN(C)CC(=O)N[C@H]1C[C@@H]2O[C@@H](CO)CC[C@@H]2O[C@@H]1CCc1ccc(C2=CCCCC2)cc1	x	-1	1	-1	-1	x	x
COc1ccc(N=C(C)C2=C(O)c3ccccc3C2=O)cc1	1	1	5.0*	4	12*	19*	5.9*
O=c1c2ccccc2cnn1Cc1n[nH]c(=S)n1-c1ccc(F)cc1	0	-2	-1	-1	-1	x	x
CCOC(=O)c1cc(NC(=O)c2ccc(C)cc2)c(=O)oc1C(F)(F)F	-1	0	0	0	6	x	x
CCC(C)NS(=O)(=O)c1ccc(NC(=O)c2cccs2)cc1 (stereo unspecified)	0	-1	-1	-2	1	x	x
O=C(O)COc1ccc(C(=O)Cc2ccc3c(c2)OCCCO3)c(O)c1	0	-1	0	-3	-1	x	x
CCOc1ccc(C(=O)COC(=O)c2nc3nccc(C)n3n2)cc1	0	-1	4.9*	1	0	3	2
COc1cccc(OCc2cc(C(=O)N(C)Cc3nccn3C)no2)c1	1	0	5.4*	0	8	6.8*	4.6*
Cc1cccc(NC(=O)c2nc[nH]c2C(=O)NC[C@H](C)O)c1	1	-1	-2	0	0	x	x
Cc1ccnc(NC(=O)CCNC(=O)c2ccc(Cl)cc2)c1	1	-1	5.1*	3	11*	14*	7.0*
COc1ccc(-c2cc(NC=O)c3ncc(-c4cc(OC)c(OC)c(OC)c4)n3c2)cc1	x	-1	4.6*	0	-4	4.0*	-11
